# Measurements from PubChem BioAssay (Tox21).
# Inconclusive results are not listed. Values without a mark were called inactive. The source made the active and inactive calls. Unless noted, calls follow the shape of the full dose curve. Starred links: 1 amine or outer side, 2 acyl side, 3 side chain; linkers in the order of their positions; H or OH if unused. Positions of bridges follow the written chain, without caps; N, C: chain ends. Non-standard residues stand in square brackets, D forms with d. Residues, ends and D or L forms follow the SMILES beside them. *: point of attachment. X5 = NC1=N[C@@H]([C@H](N[*:1])C(=O)[*:2])C[C@H](O)N1; ΔAla(Z-3-ureido) = NC(=O)N/C=C(\N)C(=O)O; β3hOrn = NCCC[C@H](N)CC(=O)*; Dap = NC[C@H](N)C(=O)O
# Tested on: not listed separately
# Test: qHTS assay to identify small molecule antagonists of the thyroid receptor (TR) signaling pathway (AID 743065; active = well fitted inhibition curve with a large enough effect in the repeat runs; also: nearly all actives have a fitted effect of over 55% in size; also: potency is read from the fitted curve at half-maximal effect)
# Conditions: GH3.TRE-Luc, T3-stimulated luciferase inhibition, 23.5 h; series mostly up to 70.3 µM; activity, negative = inhibition: at the top concentration
# Method in brief: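 Antagonism measured as loss of luciferase signal in GH3 cells stably carrying a TRE-luciferase reporter, co-treated with compound and T3 (1 nM final) for 23.5 h at 37 C. Viability was read in the same well by CellTiter-Fluor.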
# % is scaled to controls: 0 for no effect and ±100 for the full control effect.
SMILES,"activity, negative = inhibition",Potency
CCC(C)C(C(=O)OCC[N+](C)(CC)CC)c1ccccc1 (stereo not given),-0.815%,–
CCOC(=O)[C@H](CCc1ccccc1)N[C@H]1CCCN2CCC[C@@H](C(=O)O)N2C1=O,-3.04%,–
C#CCC(Cc1cnc2nc(N)nc(N)c2n1)c1ccc(C(=O)N[C@@H](CCC(=O)O)C(=O)O)cc1 (stereo not given in full),–,750 nM (active)
CCN(CC)c1ccc(N=Nc2ccc(S(=O)(=O)N(C)C)cc2)c(S(=O)(=O)NCC[n+]2ccccc2)c1,-17.4%,–
NCCC[C@H](N)CC(=O)N[C@H]1CNC(=O)[C@H]([C@H]2C[C@H](O)NC(N)=N2)NC(=O)/C(=C/NC(N)=O)NC(=O)[C@H](CO)NC(=O)[C@H](CO)NC1=O (β3hOrn-[Dap]SS[ΔAla(Z-3-ureido)][X5]; lactam 1-C),3.2%,–
O=C[C@H](O)[C@@H](O)[C@H](O[C@H]1O[C@H](CO)[C@@H](O[C@H]2O[C@H](CO)[C@@H](O)[C@H](O)[C@H]2O)[C@H](O)[C@H]1O)[C@H](O)CO,1.84%,–
CC(=O)N[C@@H](CC(=O)N[C@@H](CCC(=O)O)C(=O)O)C(=O)O,18.8%,–
CC1(C)S[C@@H]2[C@H](NC(=O)C(C(=O)Oc3ccc4c(c3)CCC4)c3ccccc3)C(=O)N2[C@H]1C(=O)O (stereo not given in full),-3.06%,–
CC(=O)OCC(=O)[C@@]1(O)[C@H](C)C[C@H]2[C@@H]3C[C@H](F)C4=CC(=O)C=C[C@]4(C)[C@H]3[C@@H](O)C[C@@]21C,-4.5%,–
C[C@H]1C[C@H]2[C@@H]3CCC4=CC(=O)C=C[C@]4(C)[C@@]3(F)[C@@H](O)C[C@]2(C)[C@@]1(O)C(=O)CCl,-32%,–
C[C@]12CC[C@@H]3c4ccc(OS(=O)(=O)O)cc4CC[C@H]3[C@@H]1CCC2=O,13.7%,–
Cc1c(O)cc2c(c1C)O[C@](C)(CCC[C@H](C)CCC[C@H](C)CCCC(C)C)CC2,-0.0832%,–
CCCCCCCCCCCCCCCC(=O)OC[C@@H](COP(=O)([O-])OCC[N+](C)(C)C)OC(=O)CCCCCCCCCCCCCCC,-0.739%,–
CCCCCCCCCCCCCCCCCCOP(=O)([O-])OC1CC[N+](C)(C)CC1,-0.0602% [at 32.5 µM],–
C=C1CC2C3CCC4=CC(=O)C=C[C@]4(C)[C@@]3(F)[C@@H](O)C[C@]2(C)[C@@]1(O)C(=O)COC(C)=O (stereo not given in full),1.4%,–
CO[C@H]1[C@@H](O)[C@H](N)[C@@H](O[C@H]2O[C@H]([C@H](C)N)CC[C@H]2N)[C@H](O)[C@@H]1N(C)C(=O)CN,3.9%,–

# Tested on: thyroid hormone receptor (rat, GH3 cells)
# Test: qHTS assay to identify small molecule agonists of the thyroid receptor (TR) signaling pathway (AID 743066)
# Conditions: GH3.TRE-Luc cells, TR agonist luciferase, 24 h; series mostly up to 83.9 µM; activation: at the top concentration
row,SMILES,activation
1,C=C1c2c(Cl)ccc(O)c2C(O)=C2C(=O)[C@]3(O)C(O)=C(C(N)=O)C(=O)[C@@H](N(C)C)[C@@H]3[C@@H](O)[C@H]12,-0.0952% [at 39.4 µM]
2,O=P(O)(O)C(O)(Cc1cnc2ccccn12)P(=O)(O)O,0.398%
3,CCCCCCCCCCCCCCCCCC(=O)OCCO,-1.75%
4,COc1cc(S(C)=O)ccc1-c1nc2ncccc2[nH]1 (stereo not given),0.343%
5,c1ccc2c(CCC3CCNCC3)c[nH]c2c1,-6.67%
6,CN[C@@H]1[C@@H](O)[C@@H](O[C@@H]2[C@@H](O)[C@H](OC3OC(CN)=CCC3N)[C@@H](N)C[C@H]2N)OC[C@]1(C)O (stereo not given in full),-0.794% [at 39.4 µM]
7,Cc1cc(Nc2ccccc2C(=O)O)ccc1Cl,-6.41%
8,NCCCC[C@H](NC(=O)[C@@H]1CCCN1C(=O)[C@@H]1CSSC[C@H](N)C(=O)N[C@@H](Cc2ccccc2)C(=O)N[C@@H](Cc2ccccc2)C(=O)N[C@@H](CCC(N)=O)C(=O)N[C@@H](CC(N)=O)C(=O)N1)C(=O)NCC(N)=O,-0.873%
9,O=c1[nH]cnc2[nH]cc(CN3CCCCC3)c12,1.02%
10,O=C(O)c1ccc(OCCn2ccnc2)cc1,0.42%
11,CNC[C@@H]1CC[C@@H](N)[C@@H](O[C@H]2[C@H](O)[C@@H](O[C@H]3OC[C@](C)(O)[C@H](NC)[C@H]3O)[C@H](N)C[C@@H]2N)O1,0.611%
12,CN(CCO)CC(O)Cn1cnc2c1c(=O)n(C)c(=O)n2C (stereo not given) (tested in a mixture with another compound),-0.8%
13,Nc1ccn(C[C@@H](CO)OCP(=O)(O)O)c(=O)n1,0.104%
14,CN=C(NC)NCc1ccccc1,0.0717%
15,C[N+](C)(CCCCCC[N+](C)(C)C1c2ccccc2-c2ccccc21)C1c2ccccc2-c2ccccc21,0.0673%
16,Nc1ncnc(Nc2ccc(Cl)cc2)n1,1.46%
17,O=P(O)(O)OC(Cn1cncn1)(Cn1cncn1)c1ccc(F)cc1F,1.33%
18,C[C@]12C=CC(=O)C=C1CC[C@@H]1[C@@H]2[C@@H](O)C[C@@]2(C)[C@H]1CC[C@]2(O)C(=O)COC(=O)CCC(=O)O,-0.084%
19,CCCC(=O)N1CCCN(c2nc(N)c3cc(OC)c(OC)cc3n2)CC1,-4.28%
20,OCC(O)COc1ccc(Cl)cc1 (stereo not given),0.866%

row,SMILES,activation
1,C[C@]12CCC(=O)C=C1CC[C@@H]1[C@@H]2[C@@H](O)C[C@@]2(C)[C@H]1CC[C@]2(O)C(=O)COP(=O)(O)O,1.63%
2,Cc1ccccc1CNc1ncnc2c1ncn2[C@@H]1O[C@H](CO)[C@@H](O)[C@H]1O,0.353%
3,CC(=O)OC[C@H]1O[C@@H](O[C@H]2[C@H](O)[C@@H](OC(=O)c3ccccc3C(=O)O)[C@H](O)O[C@@H]2COC(C)=O)[C@H](O)[C@@H](OC(=O)c2ccccc2C(=O)O)[C@@H]1O,-0.205%
4,CCC(C)C(C(=O)OCC[N+](C)(CC)CC)c1ccccc1 (stereo not given),-0.703%
5,CCOC(=O)[C@H](CCc1ccccc1)N[C@H]1CCCN2CCC[C@@H](C(=O)O)N2C1=O,-0.0212%
6,C#CCC(Cc1cnc2nc(N)nc(N)c2n1)c1ccc(C(=O)N[C@@H](CCC(=O)O)C(=O)O)cc1 (stereo not given in full),-5.85%
7,CCN(CC)c1ccc(N=Nc2ccc(S(=O)(=O)N(C)C)cc2)c(S(=O)(=O)NCC[n+]2ccccc2)c1,-2.41%
8,NCCC[C@H](N)CC(=O)N[C@H]1CNC(=O)[C@H]([C@H]2C[C@H](O)NC(N)=N2)NC(=O)/C(=C/NC(N)=O)NC(=O)[C@H](CO)NC(=O)[C@H](CO)NC1=O (β3hOrn-[Dap]SS[ΔAla(Z-3-ureido)][X5]; lactam 1-C),-0.0269%
9,O=C[C@H](O)[C@@H](O)[C@H](O[C@H]1O[C@H](CO)[C@@H](O[C@H]2O[C@H](CO)[C@@H](O)[C@H](O)[C@H]2O)[C@H](O)[C@H]1O)[C@H](O)CO,0.18%
10,CC(=O)N[C@@H](CC(=O)N[C@@H](CCC(=O)O)C(=O)O)C(=O)O,3.1%
11,CC1(C)S[C@@H]2[C@H](NC(=O)C(C(=O)Oc3ccc4c(c3)CCC4)c3ccccc3)C(=O)N2[C@H]1C(=O)O (stereo not given in full),-1.41%
12,CC(=O)OCC(=O)[C@@]1(O)[C@H](C)C[C@H]2[C@@H]3C[C@H](F)C4=CC(=O)C=C[C@]4(C)[C@H]3[C@@H](O)C[C@@]21C,-1.4%
13,C[C@H]1C[C@H]2[C@@H]3CCC4=CC(=O)C=C[C@]4(C)[C@@]3(F)[C@@H](O)C[C@]2(C)[C@@]1(O)C(=O)CCl,-6.49%
14,C[C@]12CC[C@@H]3c4ccc(OS(=O)(=O)O)cc4CC[C@H]3[C@@H]1CCC2=O,2.62%
15,Cc1c(O)cc2c(c1C)O[C@](C)(CCC[C@H](C)CCC[C@H](C)CCCC(C)C)CC2,-0.198%
16,CCCCCCCCCCCCCCCC(=O)OC[C@@H](COP(=O)([O-])OCC[N+](C)(C)C)OC(=O)CCCCCCCCCCCCCCC,0.577%
17,CCCCCCCCCCCCCCCCCCOP(=O)([O-])OC1CC[N+](C)(C)CC1,-0.739% [at 39.4 µM]
18,C=C1CC2C3CCC4=CC(=O)C=C[C@]4(C)[C@@]3(F)[C@@H](O)C[C@]2(C)[C@@]1(O)C(=O)COC(C)=O (stereo not given in full),-1.51%
19,CO[C@H]1[C@@H](O)[C@H](N)[C@@H](O[C@H]2O[C@H]([C@H](C)N)CC[C@H]2N)[C@H](O)[C@@H]1N(C)C(=O)CN,0.34%
